# PubChem BioAssay AID686979 (National Center for Advancing Translational Sciences (NCATS), 2013)
# Among all 420,000 compounds or so, about 50,000 (12%) were called active. Another 26% or so got no clear call; they are omitted. This is one part of a sample in which actives are shown more often than they occur. Unmarked numbers belong to inactive results. The call rests on the fitted dose curve; in most records, active means well fitted inhibition curve with a large enough effect; inconclusive means small, poorly fitted or top-dose-only effect; inactive means flat fitted curve, though single readings scatter.
# Test: qHTS for Inhibitors of human tyrosyl-DNA phosphodiesterase 1 (TDP1): qHTS in cells in presence of CPT; further: nearly all actives have a fitted effect of over 55% in size
# Conditions: chicken DT40 Tdp1-/-;hTDP1 cells + 20 nM CPT, ATP luminescence, 48 h; series mostly up to 46.2 µM; activity change, negative = growth inhibition: at the top concentration
# How it was run: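 Chicken DT40 Tdp1-/- cells complemented with human TDP1, 400 cells/well, exposed to compounds plus 20 nM camptothecin for at least 48 h at 37 C; viability read as ATP content by CellTiter-Glo luminescence.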
# On the % scale 0 is the no-effect control and ±100 the full control effect; potency means the concentration at half of the fitted maximal effect.
SMILES,Potency,"activity change, negative = growth inhibition"
Cc1cc2c(cc3c(SCc4nc(-c5ccccc5)oc4C)nnc(C)n32)o1,16.4 µM (active),
CN(CCOc1ccccc1)C(=O)c1cc(COc2c(F)cccc2F)on1,,-21%
CCOc1ccc(-c2nc(N)ncc2-c2ccccc2OC)c(O)c1,20.6 µM (active),
C#Cc1cc(N2CCN(C(=O)c3ccoc3)CC2)n2nc(-c3cccc(Cl)c3)cc2n1,7.31 µM (active),
COc1ccccc1OCC(=O)OCc1cc(-c2ccco2)on1,,-10.3%
CCOc1ccc(C2CC(=O)c3c([nH]c(C(=O)OCc4ccccc4)c3C)C2)cc1 (centres undefined),13 µM (active),
CC(=O)N/C(=C\c1ccccc1)C(=O)OC(C)C(=O)N(C)c1ccccc1 (centres undefined),,9.34%
O=C(Cn1nnc(-c2ccccc2)n1)NCc1ccc2c(c1)OCO2,,-13.6%
Cc1c(O)cc(O)c2c(=O)c(-c3ccc(O)cc3)coc12,,0.0845%
COc1ccc(C2CC(c3cccs3)=NN2C(=O)CSc2nnc(N)s2)cc1OC (centres undefined),,2.09%
COc1ccccc1C(=O)NCc1nnc(SC(C)C(=O)Nc2nccs2)n1C (centres undefined),,-3.89%
Cc1ccc(-c2nc(-c3ccncc3)no2)c(C)c1,,-6.9%
CC1(Cc2ccccc2C#N)C(=O)Nc2ccc(-c3ccc4[nH]ccc4c3)cc21 (centres undefined),1.46 µM (active),
Cc1cccc(NC(=O)C2CCCN(C(=O)Nc3ccc(F)cc3)C2)c1C (centres undefined),,-26.8%
N=C1C(c2nc3ccccc3s2)=C(O)CN1NC(=O)c1ccc([N+](=O)[O-])cc1,20.6 µM (active),
O=C(CSCc1ccccc1)N1CCc2ccccc21,,-9.01%
CN(CCN1CCOCC1)Cc1nc(-c2ccc3c(c2)OCO3)no1,,1.76%
Cn1c(=O)c2sccc2n2c(CCC(=O)NCc3ccccc3Cl)nnc12,,-19%
O=C(CCn1c(SCC(=O)c2ccccc2)nc2ccccc2c1=O)NCc1ccc(F)cc1,,-4.07%
COc1ccc(C(CNC(=O)c2ccc(OCc3cscn3)cc2)N2CCCC2)cc1 (centres undefined),,-10.8%
COc1cccc(CNCc2ccc3c(c2)OCO3)c1,,-22.9%
COCCN1C(=O)N[C@@H](c2ccccc2)C(C(=O)OC)=C1C,,-14.8%
COc1cccc(CNC(=O)c2cccnc2Sc2ccc(Cl)cc2)c1,,-12.8%
CC(C(=O)Nc1ccc(F)c(F)c1F)N1CCCCCC1 (centres undefined),,-23.8%
CCN(c1ccccc1)S(=O)(=O)c1ccc(OCC(=O)N2CCCC2)cc1,,-7.32%

SMILES,Potency,"activity change, negative = growth inhibition"
N#Cc1nc(COc2ccc(-c3ccccc3)cc2)oc1NCc1cccnc1,6.51 µM (active),
CC1CC(C)CN(CCCNC(=O)c2csc3c2CCCCC3)C1 (centres undefined),,-30%
CC(C)NC(=S)Nc1cccc2cnccc12,,0.573%
O=C(COc1ccccc1F)Nc1ccc(C(=O)OCc2cc(=O)n3nc(C4CC4)sc3n2)cc1,,-6.06%
O=C(NCCC1CCCCN1S(=O)(=O)c1ccccc1)C(=O)NCC1CCCO1 (centres undefined),,5.7%
NC1=NC(c2ccc([N+](=O)[O-])cc2)N(c2ccc(F)cc2)C(N)=N1 (centres undefined),,-21.7%
Cc1ncc([N+](=O)[O-])n1CCOC(=O)c1ccc(Br)cc1,,5.56%
O=C(COC(=O)COc1ccccc1F)Nc1cccc(S(=O)(=O)N2CCCCC2)c1,,-15.3%
Cc1c(C)c2ccc(OCC(=O)N3CCC(C(=O)O)CC3)c(C)c2oc1=O,,17.1%
Cc1cc(C)c2c(=O)[nH]c(SCC(=O)Nc3ccc(Br)cc3)nc2n1,,-23.8%
Cc1ccc(CSCC2Nc3ccc(C(=O)N4CCN(c5ccc(F)cc5)CC4)cc3NC2=O)cc1 (centres undefined),16.4 µM (active),
Cc1ccccc1C(=O)Nc1ccccc1NC(=O)c1ccccc1C,,-8.28%
Cc1cc(C(=O)COc2ccc(Br)cc2F)c(C)n1C1CC1,7.31 µM (active),
Cn1c(Nc2cccc(Cl)c2)nc2ccccc21,,-28.2%
OC(COc1ccc(F)cc1Cl)CN1CCc2ccccc2C1 (centres undefined),20.6 µM (active),
C[C@H]1CN([C@@H](C)CO)C(=O)c2cc(Br)cnc2O[C@H]1CN(C)S(=O)(=O)c1cccs1,,-17.2%
COc1ccc(CCn2c(NCCCN3CCOCC3)nc3c2c(=O)[nH]c(=O)n3C)cc1,,-3.75%
Cc1ccc(N2C(=O)CC(N3CCSCC3)C2=O)c(C)c1 (centres undefined),,5.52%
CCCN(CCC)C(=S)Nc1cc(C(=O)OC)ccc1C(=O)OC,18.4 µM (active),
COCCOC(=O)C1=C(C)NC(=O)NC1c1ccc(Cl)cc1 (centres undefined),,-24.5%
COCCN(C(=O)CCC(=O)Nc1nccs1)C(C(=O)NC(C)(C)C)c1ccc(Cl)cc1 (centres undefined),,-4.68%
c1ccc2c(CCN3CCNC[C@H]3Cc3cccc4ccccc34)cccc2c1,20.6 µM (active),
O=C(Nc1ccccc1F)c1ccc(S(=O)(=O)N2CCCCCC2)cc1,,-28.5%
O=C(CSc1nc2ccccc2c(=O)n1Cc1ccc(F)cc1)NCC1CCCO1 (centres undefined),,-24.9%
